Source: PubChem BioAssay (National Center for Advancing Translational Sciences (NCATS))
Compounds with a hit are over-represented: about 6.1% of the library has one in this group of screens.
RORg inh: ROR gamma (mouse) transcription inhibition; P51450; Drosophila S2 Gal4-RORgamma UAS-luciferase reporter, 20 h; Potency, µM (top dose mostly 53.6 µM), for the others: top-dose activity change, negative = inhibition, most hits filed as inhibitors; 310,000 tested, 5.4% active; further: on the % scale 0 is the no-effect control and ±100 the full control effect; nearly all actives have a fitted effect of over 60% in size
Target sequence (P51450 whole entry, looked up, the tested form may be a part): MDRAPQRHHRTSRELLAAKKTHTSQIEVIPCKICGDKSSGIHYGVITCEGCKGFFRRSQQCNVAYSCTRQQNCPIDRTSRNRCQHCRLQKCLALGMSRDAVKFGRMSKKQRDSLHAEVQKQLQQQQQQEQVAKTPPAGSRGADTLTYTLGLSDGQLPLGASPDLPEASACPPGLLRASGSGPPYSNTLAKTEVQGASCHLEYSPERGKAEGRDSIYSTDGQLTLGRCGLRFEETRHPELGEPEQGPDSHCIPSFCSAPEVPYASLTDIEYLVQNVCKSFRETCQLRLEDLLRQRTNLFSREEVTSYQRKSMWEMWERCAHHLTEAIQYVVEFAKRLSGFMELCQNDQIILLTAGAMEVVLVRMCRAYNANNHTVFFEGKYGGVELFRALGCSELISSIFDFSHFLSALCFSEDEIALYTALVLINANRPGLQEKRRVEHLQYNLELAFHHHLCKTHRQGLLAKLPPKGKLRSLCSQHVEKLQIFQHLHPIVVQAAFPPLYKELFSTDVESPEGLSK
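Compounds are pin-transferred onto Drosophila Schneider cells expressing a copper-inducible Gal4–ROR gamma transactivation domain fusion. After 1 hr, copper sulfate is added to 700 uM final; luciferase is read 20 hr later.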
ATXN2 expr inh: reduces ATXN2 reporter expression in HEK-293 cells; AID 1745845; 360,000 tested, 0.72% active; Potency, µM (series often up to 57 µM), without a hit: at the top dose activity change, negative = inhibition, usual class: inhibitors; HEK-293 ATXN2-luciferase reporter, luminescence, 24 h; further: on the % scale 0 is the no-effect control and ±100 the full control effect; nearly all actives have a fitted effect of over 55% in size
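ATXN2-luciferase reporter cells (luciferase flanked by upstream and downstream ATXN2 gene portions) were treated 24 h at 37 °C with compounds at up to 57 uM. SteadyGlo luminescence gave expression; GF-AFC fluorescence gave viability.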
HepG2 viability: kills HepG2 cells in TGF-b inhibitor counter-screen; HepG2 CAGA-GFP viability, ATP luminescence, 18 h; Potency, µM (doses to about 46.1 µM), for the others: at the highest dose activity change, negative = cytotoxicity, most hits filed as cytotoxic; 410,000 tested, 0.76% active
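CellTiter-Glo luminescence gave cytotoxicity after 18 hours at 37 degrees C. The cells were HepG2 CAGA-GFP in 1% FBS DMEM, stimulated with 500 pg/mL TGF-beta after compound addition. %Activity was normalised to no-cell wells (complete cell-killing) and DMSO (no toxicity), and curves were fitted and classified.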
TGFb inhibitor: blocks TGF-b signaling; HepG2 CAGA-GFP TGF-b/SMAD3 reporter, GFP fluorescence, 18 h; TGF-beta stimulated, 500 pg/mL final; Potency, µM (highest dose often 46.1 µM), inactives show at the highest dose activity, negative = inhibition, actives largely listed as inhibitors; 410,000 tested, 1.2% active; further: on the % scale 0 is the no-effect control and ±100 the full control effect; nearly all actives have a fitted effect of over 65% in size
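Using HEPG2 CAGA-GFP reporter cells at 1000 cells/well, we pinned test compounds, stimulated with recombinant TGF-beta (500 pg/mL final) and measured total well GFP after 18 h.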
Gal4-VP16 FLuc: Gal4-VP16 reporter inhibition counter-screen; Drosophila S2 Gal4-VP16 UAS-luciferase, luminescence, 20 h; 310,000 tested, 3.5% active; Potency, µM (highest dose often 53.6 µM), for the others: top-dose activity, negative = inhibition, usual class: inhibitors;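 further: Gal4-VP16 expression switched on by copper sulfate through the metallothionein promoter; on the % scale 0 is the no-effect control and ±100 the full control effect; nearly all actives have a fitted effect of over 50% in size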
ATXN viability: cell viability loss in ATXN counter-screen. 400,000 tested, 0.49% active. Potency, µM (highest dose often 56.7 µM), hits mostly cytotoxic. S2 cells (HEK-293 line with an ATXN2-luciferase reporter) viability, CellTiter-Fluor protease fluorescence, 24 h. AID 651635; further: nearly all actives have a fitted effect of over 40% in size
An asterisk follows results filed as active; i = inactive; u = inconclusive; x = no result shown; [ ] = remark or other dose. The call rests on the fitted dose curve; in most records, active means well fitted curve in the direction sought with a large enough effect; inconclusive means small, poorly fitted or top-dose-only effect, or another doubt; inactive means no such curve, though single readings can be large; an effect the other way counts as inactive or inconclusive. Potency means the concentration at half of the fitted maximal effect.

SMILES	RORg inh	ATXN2 expr inh	HepG2 viability	TGFb inhibitor	Gal4-VP16 FLuc	ATXN viability
COc1ccc(-n2cc(CNC3CCN(C)CC3)c(-c3cccc(F)c3)n2)cc1	u	u	11µM*	u	u	i
CC[C@H](C)[C@H]1CNC(=S)N1CC1CCN(CC)CC1	x	1%	6%	4%	x	i
Clc1ccc2c(Cl)cc[n+](CCC3CCCCC3)c2c1	x	x	-2%	0%	x	x
COc1ccc(-c2nnc(SCC(=O)Nc3cc(OC)ccc3OC)nc2-c2ccc(OC)cc2)cc1	x	x	-13%	10µM*	x	x
O=C(CC(Sc1ccc(Br)cc1)C(=O)O)c1ccc(Br)cc1 (configuration not stated)	14µM*	x	x	x	u	x
Cc1oc(-c2ccccc2Cl)nc1CSCC(=O)O	-127%	-24%	-23%	6%	7.9µM*	i
CC(=O)c1cc(-c2ccccc2)n(CC(=O)NCCc2ccc(C)cc2)c1C	x	x	3%	0%	x	x
Cc1ccc(OCCn2c(C3CC(=O)N(Cc4ccc(F)cc4)C3)nc3ccccc32)c(C)c1 (configuration not stated)	x	u	18µM*	u	x	u
Cc1onc(-c2ccccc2)c1C(=O)NNC(=S)NC(=O)c1ccc(Cl)cc1Cl	4.5µM*	-17%	13µM*	u	11µM*	i
CCOc1ccc(C(=O)NCc2nc(-c3ccc(Cl)cc3)no2)cc1OCC	x	3%	-7%	-2%	x	i
O=C(O)CCC(=O)c1ccc2ccc3cccc4ccc1c2c34	11µM*	x	x	x	10µM*	x
CCCCN1C(C)=CC(=C2C(=O)c3ccccc3C2=O)C=C1C	-19%	0%	-22%	-14%	-22%	i
COc1ccccc1OCc1cc(C(=O)N2CCN(C)C(c3ccccc3)C2)no1 (configuration not stated)	6%	79%	-19%	-3%	3%	i
O=C(N/N=C/c1cc([N+](=O)[O-])ccc1O)NC12CC3CC(CC(C3)C1)C2	3.5µM*	3%	-25%	u	u	u
COc1ccc(CCNC(=O)c2ccccc2)cc1	23%	37%	-1%	-2%	8%	i
COC(=O)c1ccc(CN2C(=O)C3CCCCC3C2=O)o1 (configuration not stated)	2.8µM*	-8%	-1%	2%	4.5µM*	i
COc1ccc(-c2[nH]ncc2CN2CCN(c3ccc(F)cc3)CC2)cc1	41%	x	-31%	u	4%	i
COc1ccc(C(=O)NC2CCCc3c2cnn3-c2ccccc2F)cc1OC (configuration not stated)	u	-20%	1%	-25%	2.5µM*	i
Cc1nc2ccccc2nc1/C=C/c1ccc(N(C)C)cc1	x	x	-85%	-13%	x	x
COc1ccc(-c2nnc(NC(=O)C(C)C)o2)cc1	11µM*	14%	-19%	-3%	u	i
Cc1ccc(OCCN2CCN(C(=O)CCC(=O)Nc3nnc(C(C)C)s3)CC2)cc1	38%	-20%	1%	-19%	13µM*	i
Clc1ccccc1OCCSc1nnc(-c2cccs2)o1	x	12%	-2%	u	x	i
CC[C@H](C)[C@H](NC(=O)[C@H](Cc1ccc(O)cc1)NC(=O)[C@@H](NC(=O)[C@H](CCCN=C(N)N)NC(=O)[C@@H](N)CC(=O)O)C(C)C)C(=O)N[C@@H](Cc1cnc[nH]1)C(=O)N1CCC[C@H]1C(=O)N[C@@H](Cc1ccccc1)C(=O)N[C@@H](Cc1cnc[nH]1)C(=O)N[C@@H](CC(C)C)C(=O)O	5%	x	x	x	8%	x
COc1cccc(-c2cc3c(=O)n(-c4ccccc4)c(=S)[nH]c3s2)c1	0.89µM*	-10%	-25%	2%	2.5µM*	i
Cc1cc(C(=O)Cn2nc(C(=O)O)c3ccccc3c2=O)c(C)n1C1CC1	20%	3%	-38%	16%	-2%	i
SMILES	RORg inh	ATXN2 expr inh	HepG2 viability	TGFb inhibitor	Gal4-VP16 FLuc	ATXN viability
CCCn1c(N)c(C(=O)COC(=O)c2c(C)noc2C)c(=O)n(C)c1=O	21%	-8%	-1%	8%	-14%	i
CCCCCCCCCCOC(=O)Cn1c(COc2ccccc2OC)[n+](C)c2ccccc21	u	u	-100%	u	4.5µM*	u
COC(=O)CSc1nc2sc3c(c2c(=O)n1-c1ccccc1C)CC(C)(C)OC3	x	12%	-30%	9%	x	i
Cc1ccccc1NC(=O)C(=O)NC(C)CCc1ccccc1 (configuration not stated)	-29%	7%	-4%	-10%	-12%	i
Nc1c(Cl)ncnc1NCc1cccnc1	-24%	-26%	-12%	-20%	9%	i
Cc1ccc(C(C#N)c2ccc3c(C(F)(F)F)cc(C(F)(F)F)nc3n2)cc1 (configuration not stated)	21%	u	-5%	-6%	-26%	u
COc1ccc(COC(=O)N/N=C2/C[C@@H](O)[C@@H](O)[C@@H]3[C@@H]4C(=O)N(c5cccc(Oc6ccccc6)c5)C(=O)[C@H]4CC[C@H]23)cc1	13%[10 µM]	x	x	x	6%[10 µM]	x
CC(C)(C)c1nnc(N/N=C/c2ccccc2O)n(N)c1=O	10µM*	u	-21%	-2%	11µM*	i
CCOC(=O)c1ccc(NC(=S)Nc2ccc(C)cc2)cc1	13µM*	-3%[11.3 µM]	-1%	-19%	u	i
CCC(Sc1nnc2c3ccccc3n(C)c2n1)C(=O)Nc1nnc(C(C)C)s1 (configuration not stated)	x	6%	-2%	-27%	x	i
COc1cccc(-c2nnc(NC(C)=O)o2)c1	u	6%	-33%	-4%	u	i
COC(=O)Cc1[nH]n(-c2nc3ccccc3s2)c(=O)c1C(C)=Nc1ccc(C)cc1	u	u	-17%	-1%	-22%	i
Cn1c(=S)[nH]c2cc(C(=O)N3CCN(Cc4cccs4)CC3)ccc2c1=O	x	x	-22%	-1%	x	x
COc1cccc(CNC(=O)c2c(OC)cc(=O)n3c2CCN(C(=O)C2CC=CCC2)CC3)c1 (configuration not stated)	x	x	x	x	x	i
CC(CNC(=O)c1cc(COc2ccc3ncccc3c2)on1)c1ccccc1 (configuration not stated)	u	u	-28%	u	10µM*	x
COc1ccc(N2CCN(C(=O)CCS(=O)(=O)c3cc4c(cc3Cl)NC(=O)CO4)CC2)cc1	x	-11%	-20%	2%	x	i
COCCn1c(C)cc(O)c(C(c2ccccc2Cl)N2CCCCC2)c1=O (configuration not stated)	x	x	10%	20%	x	x
Cc1ccc(NC2=Nc3ccccc3CC2)cc1	11µM*	-34%	-4%	-1%	u	i
Cc1ccc2c(c1Br)C(O)(CC(=O)c1ccc(F)cc1)C(=O)N2 (configuration not stated)	x	-3%	-30%	u	x	i
O=C(CCc1ccccc1)NC(=S)Nc1cc(C(F)(F)F)ccc1N1CCOCC1	7.1µM*	-37%	-29%	u	u	i
C=CCc1cccc(/C=N/NC(=O)C[n+]2ccccc2)c1O	u	u	-16%	9%	-11%	i
C=CCNc1c(O)cc2c(O)c1C[C@@H](C)C[C@H](OC)[C@@H](O)[C@@H](C)C=C(C)[C@H](OC(N)=O)[C@@H](OC)C=CC=C(C)C(=O)N2	x	0.77µM*	x	x	x	x
CCOc1ccc(N(C)C(=O)c2oc(=O)c3ccccc3c2-c2ccccc2)cc1	x	x	-31%	16µM*	x	x
